Test results taken from publication PMC5913336, “True equilibrium measurement of transcription factor-DNA binding affinities using automated polarization microscopy”.

target: T1, GATAe (Drosophila melanogaster, UniProt Q9VF00 512-604); experiment: FP; 33 mM phosphate pH 7.0, 90 mM NaCl, 0.01% Tween 20, 0.1 mM DTT, 0.5% agarose; room temperature; conditions: tags: N-GST (pGEX-6P-1, kept); dsDNA, one strand shown
T1 sequence: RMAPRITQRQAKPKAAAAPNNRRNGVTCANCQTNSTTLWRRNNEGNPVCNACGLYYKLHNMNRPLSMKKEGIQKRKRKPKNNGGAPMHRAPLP

Sequence	binding signal	Kd [nM]
CATGGTATCTAC	3.02 Kd / Kd of best base at the position	–
CATTTTATCTAC	1.94 Kd / Kd of best base at the position	–
CATGTTATCTAC	–	~7.3
CACGTTATCTAC	1.57 Kd / Kd of best base at the position	–
CATGTTATCTAA	1.53 Kd / Kd of best base at the position	–
CATGTTAGCTAC	25.2 Kd / Kd of best base at the position	–
CATGTTATCAAC	1.76 Kd / Kd of best base at the position	–
TATGTTATCTAC	1.62 Kd / Kd of best base at the position	–
CATGTCATCTAC	13.1 Kd / Kd of best base at the position	–
CATGTTATCTAG	1.71 Kd / Kd of best base at the position	–
CATGTTATCTCC	1.58 Kd / Kd of best base at the position	–
CATGTTATCCAC	3.95 Kd / Kd of best base at the position	–
CATGTTTTCTAC	35.6 Kd / Kd of best base at the position	–
CATGTTGTCTAC	9.99 Kd / Kd of best base at the position	–
CATATTATCTAC	2.02 Kd / Kd of best base at the position	–
CATGATATCTAC	2.32 Kd / Kd of best base at the position	–
CATGTTACCTAC	20.8 Kd / Kd of best base at the position	–
CATGTTATATAC	17.7 Kd / Kd of best base at the position	–
CATGTTCTCTAC	42.3 Kd / Kd of best base at the position	–

Sequence	binding signal	Kd [nM]
CATGTTATCGAC	2.3 Kd / Kd of best base at the position	–
CATGTTATCTTC	1.72 Kd / Kd of best base at the position	–
CCTGTTATCTAC	1.53 Kd / Kd of best base at the position	–
AATGTTATCTAC	1.68 Kd / Kd of best base at the position	–
CATCTTATCTAC	1.22 Kd / Kd of best base at the position	–
CATGTTATCTAT	1.52 Kd / Kd of best base at the position	–
CAAGTTATCTAC	2.12 Kd / Kd of best base at the position	–
CTTGTTATCTAC	1.46 Kd / Kd of best base at the position	–
CATGTTATCTGC	1.67 Kd / Kd of best base at the position	–
CATGTGATCTAC	11.2 Kd / Kd of best base at the position	–
CGTGTTATCTAC	1.55 Kd / Kd of best base at the position	–
CATGTTAACTAC	9.8 Kd / Kd of best base at the position	–
CATGTAATCTAC	2.43 Kd / Kd of best base at the position	–
CAGGTTATCTAC	1.9 Kd / Kd of best base at the position	–
CATGTTATTTAC	15.3 Kd / Kd of best base at the position	–
GATGTTATCTAC	1.64 Kd / Kd of best base at the position	–
CATGTTATGTAC	25.2 Kd / Kd of best base at the position	–
CATGCTATCTAC	2.34 Kd / Kd of best base at the position	–
